According to the supplement of paper PMC10127200:
Counter-ions that a name gives are not always drawn.

Assays:
Test in all cases: Euclidean distance of Cell Painting phenotypic profile (signed KS, 77 features) to DMSO centroid (dimensionless distance); 5 or 10 uM (library dependent); higher = stronger phenotypic change vs DMSO (phenoactivity)
Details in all cases: 48 h
786-O = test system: 786-O
Method in brief: (§1)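 Phenoactivity is defined as the Euclidean distance from a compound profile to the median vehicle profile. Each profile comprised 77 Harmony features, scored as signed Kolmogorov-Smirnov statistics versus same-plate vehicle wells, then plate-position corrected, correlation-weighted and replicate-averaged at the top dose. Five cancer lines and one healthy fibroblast line were exposed to library compounds for 48 h at 10 or 5 uM (0.1% DMSO final).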

A549 = test system: A549
Method in brief: as §1

DU145 = test system: DU145
Method in brief: as §1

FB = test system: FB
Method in brief: as §1

HEPG2 = test system: HEPG2
Method in brief: as §1

OVCAR4 = test system: OVCAR4
Method in brief: as §1

SMILES | Euclidean distance (786-O) | Euclidean distance (A549) | Euclidean distance (DU145) | Euclidean distance (FB) | Euclidean distance (HEPG2) | Euclidean distance (OVCAR4)
COc1cc2ncc(-c3ccccc3)nc2cc1OC [Tyrphostin AG 1296] | 1.46 | 1.34 | 1.58 | 1.3 | 1.42 | 1.6
CCCCc1oc2ccc(NS(C)(=O)=O)cc2c1C(=O)c1ccc(OCCCN(CCCC)CCCC)cc1 [Dronedarone] | 4.33 | 4.18 | 3.45 | 3.39 | 4.6 | 3.76
CN(C)CCOc1ccc(/C(=C(/CCCl)c2ccccc2)c2ccccc2)cc1 [Toremifene Citrate] | 1.72 | 1.56 | 1.81 | 1.97 | 2.79 | 2.17
Cc1cncc(CN2CCC(=C3c4ccc(Cl)cc4CCc4cccnc43)CC2)c1 [Rupatadine Fumarate] | 1.51 | 1.15 | 1.34 | 1.22 | 1.69 | 1.27
CC(=O)Oc1cc2c(s1)CCN(C(C(=O)C1CC1)c1ccccc1F)C2 (stereo not drawn) [Prasugrel Hydrochloride] | 0.877 | 0.726 | 0.888 | 0.495 | 0.448 | 0.803
COc1cc(OC)c(C(=O)CCCN2CCCC2)c(OC)c1 [Buflomedil HCl] | 1.46 | 1.05 | 0.962 | 1.04 | 0.715 | 1.18
N[C@@H]1CCCC[C@H]1N.O=C([O-])C(=O)[O-].[Pt+2] [Eloxatin] | 3.84 | 3.01 | 1.15 | 3.29 | 2.14 | 3.55
Clc1ccc2c(N3CCN(CCCN4CCN(c5ccnc6cc(Cl)ccc56)CC4)CC3)ccnc2c1 [Piperaquine phosphate] | 1.59 | 1.33 | 1.11 | 1.45 | 0.952 | 1.25
NC(=O)c1cccc2cn(-c3ccc([C@@H]4CCCNC4)cc3)nc12 [Niraparib (MK-4827) tosylate] | 2.41 | 2.21 | 1.59 | 2.49 | 2.86 | 1.92
CC(C)[N+](C)(CCOC(=O)C1c2ccccc2Oc2ccccc21)C(C)C [Propantheline bromide] | 0.803 | 0.839 | 0.798 | 0.725 | 0.423 | 0.718
NC1=N[C@@]2(c3cc(NC(=O)c4ccc(F)cn4)ccc3F)COC[C@H]2CS1 | 1.08 | 1.29 | 1.47 | 1.04 | 0.861 | 1.05
Cn1nnnc1SCC1=C(C(=O)O)N2C(=O)[C@@H](NC(=O)[C@H](OC=O)c3ccccc3)[C@H]2SC1 [Cefamandole nafate] | 1.06 | 0.559 | 1.12 | 0.954 | 0.484 | 0.965
C=C1C[C@@]2(O)O[C@@]3(C[C@H]2C(C)C)[C@@H](C)CC[C@@H]13 [Curcumol] | 1.06 | 1.43 | 0.943 | 1.3 | 0.814 | 1.43
CCc1c2c(nc3ccc(OC(=O)N4CCC(N5CCCCC5)CC4)cc13)-c1cc3c(c(=O)n1C2)COC(=O)[C@]3(O)CC [Irinotecan HCl Trihydrate] | 3.01 | 3.5 | 4.47 | 4.08 | 3.19 | 3.1
C#Cc1cccc(Nc2ncnc3cc(OC)c(OCCCCCCC(=O)NO)cc23)c1 | 3.46 | 4.62 | 2.02 | 3.43 | 1.85 | 1.93
Cn1nnc2c(C(N)=O)ncn2c1=O [Temozolomide] | 1.44 | 0.97 | 2.71 | 0.972 | 1.44 | 0.619
CCOc1nc2cccc(C(=O)OCc3oc(=O)oc3C)c2n1Cc1ccc(-c2ccccc2-c2noc(=O)[nH]2)cc1 [Azilsartan Medoxomil] | 0.852 | 1.33 | 0.487 | 0.689 | 0.927 | 0.929
CC(C)NC[C@@H](C(=O)N1CCN(c2ncnc3c2[C@H](C)C[C@H]3O)CC1)c1ccc(Cl)cc1 [Ipatasertib (GDC-0068)] | 2.48 | 2.97 | 2.12 | 2.49 | 1.13 | 2.11
C[C@H]1C[C@H]2[C@@H]3CCC4=CC(=O)C=C[C@]4(C)[C@@]3(F)[C@@H](O)C[C@]2(C)[C@@]1(O)C(=O)CO [Betamethasone] | 1.28 | 2.01 | 2.37 | 1.68 | 0.663 | 2
Cc1cccc(-c2[nH]c(CNc3ccccc3F)nc2-c2ccc3ncnn3c2)n1 [Vactosertib ?(TEW-7197)] | 1.71 | 1.61 | 1.41 | 1.83 | 1.26 | 1.5
Cc1c(F)cccc1NC(=O)Nc1ccc(Cl)c(S(=O)(=O)[C@H]2CCCNC2)c1O | 1.18 | 0.479 | 0.758 | 1.15 | 0.926 | 1.49
Cc1ccc([N+](=O)[O-])cc1S(=O)(=O)N(C)/N=C/c1cnc2ccc(Br)cn12 | 3.41 | 4.67 | 2.87 | 2.69 | 2.06 | 4.4
Nc1ccn([C@@H]2O[C@H](CO)[C@@H](O)[C@@H]2O)c(=O)n1 [Cytarabine] | 3.08 | 2.79 | 2.54 | 3.39 | 2.79 | 3.15
C#C[C@]1(O)CC[C@H]2[C@@H]3CCC4=CC(=O)CC[C@@H]4[C@H]3CC[C@@]21C [Norethindrone] | 1 | 0.864 | 0.791 | 1.2 | 0.575 | 1.29

SMILES | Euclidean distance (786-O) | Euclidean distance (A549) | Euclidean distance (DU145) | Euclidean distance (FB) | Euclidean distance (HEPG2) | Euclidean distance (OVCAR4)
OC(c1ccccc1)(c1ccccc1)C12CC[N+](CCOCc3ccccc3)(CC1)CC2 [Umeclidinium bromide] | 0.834 | 1.43 | 0.97 | 1.27 | 0.7 | 1.64
C=C1CC[C@H](O)C/C1=C/C=C1\CCC[C@]2(C)[C@@H]([C@H](C)CCCC(C)(C)O)CC[C@@H]12 [Calcifediol] | 1.61 | 0.811 | 0.927 | 1.4 | 0.618 | 2.24
O=C(c1ccc(/C=C/c2n[nH]c3ccccc23)cc1)N1CCNCC1 | 3.16 | 3.89 | 3.66 | 3.31 | 2.78 | 3.53
O=C(CSc1nc2c(c(=O)n1-c1ccccc1)SCC2)Nc1ccc(-c2ccccc2)cn1 | 1.36 | 1.81 | 1.11 | 0.832 | 1.42 | 0.588
CC/C=C(\C(=O)N[C@@H]1C(=O)N2C(C(=O)OCOC(=O)C(C)(C)C)=C(COC(N)=O)CS[C@H]12)c1csc(N)n1 [Cefcapene Pivoxil Hydrochloride] | 1.24 | 0.833 | 2.69 | 0.746 | 0.54 | 0.898
O=C1[C@H](CC[C@H](O)c2ccc(F)cc2)[C@@H](c2ccc(O)cc2)N1c1ccc(F)cc1 [Ezetimibe] | 1.74 | 1 | 3.08 | 1.36 | 2.26 | 1.34
CN1C(C(=O)Nc2ccccn2)=C(O)c2sc(Cl)cc2S1(=O)=O [Lornoxicam] | 0.853 | 0.623 | 0.95 | 0.965 | 1 | 0.799
NC(=O)[C@@H]1CCCN1C(=O)[C@H](Cc1c[nH]cn1)NC(=O)[C@@H]1CCC(=O)N1 [Protirelin] | 1.34 | 0.937 | 0.758 | 1.31 | 0.44 | 0.947
COC(=O)N[C@@H](C)CNc1nccc(-c2cn(C(C)C)nc2-c2cc(Cl)cc(NS(C)(=O)=O)c2F)n1 | 2.13 | 1.78 | 1.47 | 2.67 | 3.02 | 1.86
CCOc1ccc2nc(S(N)(=O)=O)sc2c1 [Ethoxzolamide] | 0.892 | 0.718 | 1.34 | 1.35 | 1.09 | 0.937
CCN(CC)CCOC(=O)c1ccc(N)cc1 [Procaine] | 0.916 | 0.935 | 0.941 | 1.08 | 1.37 | 0.75
N#CC(c1ccc(Cl)cc1)c1c(Cl)cc(-n2ncc(=O)[nH]c2=O)cc1Cl (stereo not drawn) [Diclazuril] | 1.07 | 1.53 | 0.762 | 1.53 | 2.11 | 1.22
CCOC(=O)CC(=O)N1CCSC1COc1ccccc1OC (stereo not drawn) [Moguisteine] | 1.45 | 0.946 | 1.1 | 0.84 | 1.08 | 1.01
CC(=O)S[C@@H]1CC2=CC(=O)CC[C@]2(C)[C@H]2CC[C@@]3(C)[C@@H](CC[C@@]34CCC(=O)O4)[C@H]12 [Spironolactone] | 0.955 | 0.839 | 1.3 | 1.04 | 0.705 | 0.776
COc1cc(C(C)=O)ccc1O [Apocynin] | 0.601 | 1.23 | 0.921 | 0.872 | 1.6 | 0.864
NC(=O)Cc1cccc(C(=O)c2ccccc2)c1N [Nepafenac] | 1.03 | 1.31 | 2.96 | 1.25 | 1.14 | 0.874
COc1c(C)c2c(c(O)c1C/C=C(\C)CCC(=O)O)C(=O)OC2 [Mycophenolic acid] | 2.65 | 3.38 | 1.88 | 3.04 | 2.74 | 3.28
COC(=O)Nc1nc2cc(C(=O)c3ccc(F)cc3)ccc2[nH]1 [Flubendazole] | 2.74 | 2.91 | 3.24 | 2.46 | 2.16 | 3.1
C=C[C@@H]1C[C@]1(NC(=O)[C@@H]1C[C@@H]2CN1C(=O)[C@H](C(C)(C)C)NC(=O)O[C@@H]1C[C@H]1CCCCCc1nc3ccc(OC)cc3nc1O2)C(=O)NS(=O)(=O)C1CC1 [Grazoprevir] | 1.16 | 1.31 | 1.33 | 1.88 | 0.937 | 1.22
O=C(c1cncc(Br)c1)N1CCC(N2CCCC2)CC1 | 0.781 | 0.805 | 0.843 | 1.31 | 1.28 | 0.898
O=c1cc(-c2ccc(O)c(O)c2)oc2cc(O)cc(O)c12 [Luteolin] | 1.39 | 1.21 | 2.73 | 1.9 | 1.36 | 1.27
N[C@H](CO)C(=O)O [(R)-Serine] | 1.31 | 1.48 | 0.909 | 0.797 | 0.786 | 1.43
COc1cc2nc(N3CCN(C(=O)C4CCCO4)CC3)nc(N)c2cc1OC (stereo not drawn) [Terazosin HCl Dihydrate] | 1.02 | 0.591 | 1.34 | 1.07 | 1.69 | 1.43
COc1cc(F)c(F)c(Nc2ccc(I)cc2F)c1NS(=O)(=O)C1(C[C@H](O)CO)CC1 [Refametinib (RDEA119. Bay 86-9766)] | 2.91 | 2.51 | 2.83 | 3.57 | 1.79 | 2.27
